Screens as filed in PubChem BioAssay.
This is a sample that favours compounds with a hit; in the whole collection about 1.3% have one here.
S1P4 antag = antagonists of human S1P4 receptor; O95977; S1P4-expressing cells, antagonist mode, reporter read-out; inhibition, % at 4.98 µM; 220,000 tested, 0.26% active; AID 1510; in the data active means inhibition above about 29%;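 further: 0% = wells stimulated with agonist and 100% = vehicle wells without agonist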
S1P4 agonist = agonists of human S1P4 receptor. O95977. S1P4-expressing cell line, agonist reporter assay. activation, % at 4.98 µM. 220,000 tested, 0.35% active; in the data active means activation above about 11%;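 further: 0% = DMSO vehicle and 100% = reference agonist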
m-calpain inh = calpain II (pig) inhibition; purified calpain II, fluorogenic peptide substrate, 30 min; 220,000 tested, 0.37% active; inhibition, % at 16 µM;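 active means inhibition above about 50%, limit read from the data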
S1P3 antagonist = antagonists of human S1P3 receptor; 170,000 tested, 0.27% active; inhibition, % at 4.98 µM; Q99500; AID 485; CHO S1P3 NFAT-BLA reporter, FRET fluorescence, antagonist mode;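 active means inhibition above the plate cutoff, the mean inhibition of test wells on that plate plus 3 SD, cut at about 28% in these data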;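 further: cells challenged with S1P at its EC80 of 0.8 µM; blue over green emission ratio from cleaved BLA substrate after 4 h stimulation; 0% = S1P-stimulated wells and 100% = unstimulated DMSO-only wells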
Target sequence (Q99500 whole entry, looked up): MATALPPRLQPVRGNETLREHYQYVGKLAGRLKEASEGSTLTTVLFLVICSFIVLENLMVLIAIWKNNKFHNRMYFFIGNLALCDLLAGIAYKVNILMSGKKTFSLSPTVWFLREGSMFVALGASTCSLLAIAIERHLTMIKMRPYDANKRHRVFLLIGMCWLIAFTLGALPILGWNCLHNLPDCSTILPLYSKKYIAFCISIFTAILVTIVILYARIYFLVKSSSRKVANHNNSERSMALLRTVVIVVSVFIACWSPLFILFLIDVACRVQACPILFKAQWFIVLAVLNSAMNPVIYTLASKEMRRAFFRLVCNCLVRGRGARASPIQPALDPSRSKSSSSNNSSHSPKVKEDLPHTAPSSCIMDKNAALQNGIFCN
PERK inh = inhibitors of human PERK kinase; Q9NZJ5; CHO PERK-DD fusion, SEAP luminescence translation reporter; inhibition, % at 5.6 µM; 220,000 tested, 0.17% active;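 active means inhibition above the mean inhibition of all tested compounds plus 3 SD, set separately per screening campaign, cut at about 2.9% in these data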;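 further: PERK kinase domain activated by AP20187 dimerizer at 100 nM; 0% = DMSO with dimerizer and 100% = rapamycin at 8.4 µM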
S1P4 ag conf = human S1P4 agonism, confirmation; shares compounds with S1P4 agonist; S1P4 agonist cell-based reporter assay; activation, % at 4.98 µM; 740 tested, 7% active; AID 1523; in the data active means activation above about 12%;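 further: 0% = vehicle and 100% = full reference agonist response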
S1P1 agonist = human S1P1 agonism as S1P4 agonist counter-screen. shares compounds with S1P4 agonist. S1P1 agonist cell-based assay, activation. activation, % at 4.98 µM. 740 tested, 4% active. AID 1563; in the data active means activation above about 21%;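 further: 0% = vehicle wells and 100% = reference agonist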
* = called active by the depositor; i = inactive; x = no result given.

SMILES	S1P4 antag	S1P4 agonist	m-calpain inh	S1P3 antagonist	PERK inh	S1P4 ag conf	S1P1 agonist
Cc1ccc(N2C(=O)CSCC2=O)cc1	2.0	1.2	-13.5	x	-0.6	x	x
CN(C)c1ccc(-c2cc([C@H]3[C@@H]4C=CCC[C@@]4(C)C(=O)N3Cc3ccccc3)ccc2F)cc1	x	x	-31.5	x	x	x	x
Cc1cc(NC(=O)CSc2nc(N)c(NC(=O)c3ccccc3)c(=O)[nH]2)no1	7.3	-0.4	-21.1	-28.8	0.3	x	x
CC(C)CCOP(=O)(c1ccccc1)c1ccccc1	-21.2	57.6*	-0.7	-6.5	-0.1	-1.2	2.0
Cc1cc(C)cc(NC(=O)CSc2nnc(-c3ccc(S(=O)(=O)N4CCCC4)cc3)o2)c1	-13.5	11.1*	35.1	-15.6	-0.1	-2.8	-6.4
CCOC(=O)c1sc(Nc2nc(OC)cc(OC)n2)nc1C	5.9	64.2*	-41.2	-6.9	0.7	-2.2	-1.4
CCOc1ccc(/C(O)=C/C(=O)C(=O)Nc2ccc(S(=O)(=O)NC(C)=O)cc2)cc1	-14.6	12.3*	27.3	-4.3	0.8	-1.5	-1.7
CCn1c(=O)c2cc(C(=O)N(C)c3ccc(OC)cc3OC)sc2c2ccccc21	-2.8	-0.6	-3.2	12.8	-0.3	x	x
Fc1ccc(Nc2nnc(C(F)(F)F)s2)cc1	2.2	1.4	8.5	-7.0	1.5	x	x
CCSc1nnc(-c2cnn(-c3ccccc3)c2-n2cccc2)n1C	7.3	-0.2	-18.2	x	-2.1	x	x
COc1ccc(S(=O)(=O)NN(C)C(=O)c2nn(-c3ccccc3)ccc2=O)cc1	-16.4	0.9	-0.9	-8.3	0.1	x	x
Cc1[nH]nc(Nc2ccc(C(C)C)cc2)c1[N+](=O)[O-]	-6.6	2.0	-10.0	21.9	-0.1	x	x
COc1ccc(NC(=O)Cn2cccc2)c(OC)c1	-10.5	34.6*	-9.3	8.8	-0.1	-2.0	0.4
C=Cn1cc[n+](CC(=O)c2ccc(C)cc2)c1	-3.4	18.5*	-26.7	2.8	0.5	-1.8	-3.6
COC(=O)c1c(-n2c(C)cc(C=O)c2C)sc2c1CCCC2	1.8	12.0*	-1.9	x	-0.6	14.8*	-2.7
N#Cc1c(N)nc2c(c1-c1ccncc1)CCCCC2	-13.5	135.1*	-29.9	-5.6	-0.4	-1.1	4.8
CCOc1ccc(NC(=O)c2ccccn2)cc1	-16.4	0.6	18.9	-6.7	1.3	x	x
CC/C(O)=C1\C(=O)CCCC1=NCCc1nc2ccccc2[nH]1	8.4	-3.8	-15.6	-29.3	0.6	x	x
Cc1ccc(-n2ncc3c(=O)n(CC(=O)OCc4ccccc4)cnc32)cc1	-27.8	16.9*	13.7	-28.0	0.0	-1.8	-2.4
CC1=CC(C)(C)[N+](C)=CN1c1ccccc1	-7.5	32.7*	-9.5	-6.8	1.7	-1.5	4.1
N#Cc1c(-n2cccc2C=O)sc2c1CCCC2	-12.3	18.6*	26.4	-11.6	0.3	14.4*	-4.0
Cc1nn(-c2ccccc2)c(Cl)c1/C=N/NS(=O)(=O)c1ccc(Br)cc1	2.3	51.5*	-15.3	-13.1	-0.8	-2.5	-6.2
CCOC(=O)n1ccc(C(=O)Nc2ccccc2F)n1	3.2	15.9*	-2.5	-3.0	1.4	-0.3	-8.9
O=C(/C=C/c1ccc(F)cc1)c1ccc(N2CCOCC2)cc1	1.8	0.1	6.4	3.9	-0.6	x	x
CNS(=O)(=O)c1ccc(NC(=O)c2ccccn2)cc1	8.7	70.3*	3.6	-7.0	1.7	-0.7	-2.9
SMILES	S1P4 antag	S1P4 agonist	m-calpain inh	S1P3 antagonist	PERK inh	S1P4 ag conf	S1P1 agonist
CSc1nc(N)n2nc(C(C)(C)C)cc2n1	-16.9	22.7*	-3.0	-4.4	1.2	-2.4	-5.0
CC(=O)c1ccc(Oc2ccc(C(=O)c3ccc(C)c(C)c3)cc2[N+](=O)[O-])cc1	10.8	13.6*	14.5	-9.2	0.5	-1.6	-2.9
CSc1nnc(CSc2cc(C)nc(N(C)C)n2)o1	-19.2	-3.8	1.9	8.4	-0.1	x	x
COc1ccc(NC2SC(=O)N(C)C2=O)cc1 (stereo not drawn)	-12.8	2.0	-23.6	-18.8	1.2	x	x
COC(=O)c1ccc(NC(=O)CCn2c(=O)oc3ccccc32)cc1	2.3	13.2*	7.5	-15.0	0.2	-0.2	-2.6
CC(C)c1nc(SCC(=O)Nc2ccc([N+](=O)[O-])cc2Br)n[nH]1	-11.4	67.9*	11.2	-3.4	0.1	-2.2	2.9
CCN(CC)C(=S)NC(=O)Cc1ccccc1	-3.7	-1.0	1.1	-3.0	1.5	x	x
CCN=c1scc(C)n1/N=C/c1ccsc1	-5.2	165.2*	7.5	17.8	-1.0	-1.1	8.7
C/C(=N\NC(=O)CC#N)c1cc2ccc(O)cc2oc1=O	-54.4	56.8*	i	-46.4	-0.5	-1.4	-1.0
CC(C)c1ccc(/C=N/n2cnnc2)cc1	-0.5	1.4	0.4	1.3	0.4	x	x
Cc1ccc(S(=O)(=O)n2c3ccc(F)cc3c3nc(C)sc32)cc1	-21.9	1.0	3.2	12.5	-0.1	x	x
Cc1cc(NC(=O)c2ccc(Cl)cc2)c(C)cc1O	7.3	-0.6	3.3	-4.0	1.1	x	x
O=C(O)c1ccccc1C(=O)Nc1ccccc1	1.9	-1.6	-9.2	-22.7	1.6	x	x
CCOC(=O)C/C(C)=N/NC(=O)COc1ccccc1C	-16.7	88.9*	17.2	-32.0	0.1	-1.2	-1.6
Nn1cc(-c2ccccc2)nc1SCC(=O)NCC(F)(F)F	-12.2	14.0*	6.4	-5.2	-0.2	-1.4	-1.9
CC1CCCC(CC(=O)O)(CC(=O)O)C1 (stereo not drawn)	-7.3	1.3	10.0	3.3	0.4	x	x
CCCCNC(=O)C1CC(c2cccc([N+](=O)[O-])c2)=NO1 (stereo not drawn)	0.4	2.8	-31.8	x	0.7	x	x
Cc1ccc(OC2=NS(=O)(=O)c3ccccc32)cc1	11.9	1.2	-3.5	x	-0.6	x	x
Cc1ccc(NC(=O)COC(=O)[C@H](C)N2C(=O)C3CC=CCC3C2=O)cc1S(=O)(=O)N(C)C (stereo partly drawn)	-16.6	15.6*	1.4	-22.2	0.4	-1.1	-4.9
Cc1cc(=O)oc2cc3c(cc12)OCCN3	-9.5	11.5*	i	-52.2	1.1	5.3	5.0
COc1ccc(CN2CCC(N3CCC(C(=O)N4CCOCC4)CC3)CC2)c(F)c1	-3.6	11.5*	-1.7	-3.0	2.3	-1.2	-2.0
O=[N+]([O-])c1ccccc1N/N=C/c1cccc(O)c1O	-10.4	12.7*	-12.4	-4.5	0.9	-2.6	1.7
CC(C)CC(=O)NC(c1ccccc1Cl)c1c(O)ccc2ccccc12 (stereo not drawn)	-8.5	13.0*	7.8	3.0	0.3	-0.8	0.4
Cc1cccc[n+]1CC(=O)/C=C1\N(C)c2ccccc2C1(C)C	-29.8	21.4*	7.3	4.5	0.5	-2.4	-0.5
